From PubChem BioAssay
This is one part of a sample in which hits are shown more often than they occur.
Peg3 imprint: qHTS Assay for Compounds that Induce Erasure of Genomic Imprints; mouse ES Peg3-LacZ reporter, beta-gal luminescence, 40 h; Potency, µM (highest dose often 60.7 µM), actives largely listed as activators; hit rate 0.02% among 110,000
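Readout: BetaGlo luminescence (5 min, room temp) for LacZ from the normally silent maternal Peg3 allele in female Peg3LacZ-Neo ES cells. Cells 300/well, 40 h, 37C, 5% CO2. Data normalized per plate to negative controls.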
GFP derepression: qHTS Assay for Epigenetic Modulators | Potency, µM (series often up to 46.1 µM) | hit rate 0.09% among 68,000 | AID 597, 2007 | mouse C127i GFP locus derepression, cytometry, 30 h
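Locus derepression in mouse mammary C127i cells whose integrated CMV-GFP reporter is normally silent; GFP expression after 30 h compound treatment was quantified by counting fluorescent cells.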
IkB signaling: IkB Signaling. ABC-DLBCL IkBa-CBG/CBR dual luciferase ratio, 4 h; response scale: scaled: untreated 0%, proteasome inhibitor 100%. Potency, µM (highest dose often 57.1 µM). hit rate 0.04% among 110,000. AID 445, 2006; active = well fitted curve in the direction sought with a large enough effect in the signal ratio, not every such curve was filed as active; inconclusive = small, poorly fitted or top-dose-only effect, or a change in a side signal; the % refers to the signal ratio;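 note: the direction sought is a rising ratio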
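Luminescence ratio of IκBα-fused green versus native red beetle luciferase in OCI-Ly3 cells, 4 h post-doxycycline with compound; red signal alone, scaled from basal (0%) to zero light (-100%), flagged nonspecific or cytotoxic effects.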
CRE Fsk mod: Cell signaling CRE-BLA (Fsk stim) | CHO CRE-bla reporter (cAMP response element driving beta-lactamase), forskolin EC10, beta-lactamase ratio | Potency, µM (top dose mostly 38.2 µM), most hits filed as activators | hit rate 2.5% among 71,000; active = well fitted activation curve with a large enough effect in the signal ratio, with a control signal flat, not every such curve was filed as active; inconclusive = small, poorly fitted or top-dose-only effect, or effect the other way, or a change in a side signal; the % refers to the signal ratio
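CHO CRE-bla cells, overnight plating in Opti-MEM with 0.5% dialyzed FBS; cpd titration + EC10 NKH 477, 3 h 37 °C; CCF4 2 h RT; ex 405/em 460 vs 530 ratio → %Activity, AC50.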
HBB splicing: qHTS Assay for Modulators of Hemoglobin Beta Chain Splicing | HBB splicing reporter cell assay, activation; EGFP reporter with mutant IVS2-654 intron; response scale: normalised to 500 nM splice-correcting PNA | Potency, µM (top dose mostly 46.1 µM), actives largely listed as activators | hit rate 0.06% among 65,000 | AID 925, 2007
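HeLa cells stably expressing EGFP interrupted by mutant beta-globin intron 2 (IVS2-654), 500/well in 2% FCS. Treated with compound for 2 days at 37C. Splicing correction scored as total well GFP intensity (488 nm excitation, 500-520 nm emission); 500 nM antisense PNA served as control.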
Of the large screens only hits and unclear results are named; the others gave an inactive call; ! = not confirmed by another sample. Unless noted, calls come from the whole dose curve; as a rule, active = well fitted curve in the direction sought with a large enough effect; inconclusive = small, poorly fitted or top-dose-only effect, or another doubt; inactive = no such curve, though single readings can be large; an effect the other way counts as inactive or inconclusive.

CCN(CC)S(=O)(=O)c1ccc(Nc2nc3ccccc3n3nnnc23)cc1	IkB signaling inconclusive, CRE Fsk mod 5µM
CCOC(=O)c1sc2ccccc2c1S(=O)(=O)Nc1ccc(CC)cc1	none (no result: GFP derepression, CRE Fsk mod, HBB splicing)
Brc1cccc(-c2nnc(-c3ccccc3)o2)c1	none
Cc1c(CNCc2ccc(OC(C)C)cc2)c(C(=O)O)c(C)n1Cc1ccc(Cl)cc1	none (no result: GFP derepression, CRE Fsk mod, HBB splicing)
COc1ccc(Oc2ncc3nc(-c4ccc(OC)cc4)c(=O)n(CCC#N)c3n2)cc1	CRE Fsk mod inconclusive (no result: Peg3 imprint)
CN(C)c1ncc2nc(-c3cccs3)c(=O)n(CCc3ccccc3)c2n1	CRE Fsk mod inconclusive, HBB splicing inconclusive
Cc1nc(SCC(=O)NCC2CCCO2)c2oc3ccccc3c2n1 (centres undefined)	CRE Fsk mod 10µM
COc1cc(C(=O)N2CCN(c3cc(Cl)ccc3Cl)CC2)cc(OC)c1OC	IkB signaling inconclusive, CRE Fsk mod 2.5µM (no result: GFP derepression)
c1ccc2nc3c(nc2c1)c1ccccc1n3CCN1CCOCC1	CRE Fsk mod 13µM
Oc1ccccc1Nc1nc2ccccc2n2nnnc12	IkB signaling inconclusive (no result: GFP derepression, CRE Fsk mod, HBB splicing)
CCOC(=O)c1c(NC(=O)c2nn(CC)cc2Br)sc(C)c1C	CRE Fsk mod 3.2µM
COc1ccc(-c2nc3cnc(N(C)C)nc3n(CCC#N)c2=O)cc1	CRE Fsk mod 0.4µM
CC(C)Nc1nc(NC(C)C)nc(N(C)C#N)n1	CRE Fsk mod 13µM
CCc1ccc(CNC(=O)CN2C(=O)CSc3c2c(C)nn3-c2ccccc2)cc1	none (no result: GFP derepression, CRE Fsk mod, HBB splicing)
Cc1c(Cl)cccc1NC(=O)c1ccc(NC(=O)N2CCSc3ncccc32)cc1	IkB signaling inconclusive (no result: GFP derepression, CRE Fsk mod, HBB splicing)
CCOC(=O)c1nn(-c2ccccc2)c(=O)c(C#N)c1C	none (no result: Peg3 imprint, HBB splicing)
Cc1cc(C)n2nc(SCc3nc4ccccc4[nH]3)nc2n1	CRE Fsk mod 0.79µM (no result: GFP derepression)
COc1cc(C)c(C(C)C)cc1S(=O)(=O)n1cnc(C)c1	IkB signaling inconclusive, CRE Fsk mod 13µM
COc1ccc(-c2nnc(-c3cccnc3)o2)cc1OC	CRE Fsk mod 10µM
COc1cccc(-c2nn(C)c3sc(C(=O)NCc4ccc5c(c4)OCO5)cc23)c1	IkB signaling inconclusive, CRE Fsk mod 2.5µM
CN(C)c1ncc2nc(CCc3ccccc3)c(=O)n(CCc3ccccc3)c2n1	CRE Fsk mod 4µM
COc1cccc(-c2nn(C)c3sc(C(=O)NCc4cc(OC)ccc4OC)cc23)c1	IkB signaling inconclusive (no result: GFP derepression, CRE Fsk mod, HBB splicing)
Brc1cccc(-c2nnc(SCc3nc4ccccc4[nH]3)o2)c1	IkB signaling inconclusive, CRE Fsk mod 2µM
CCCCn1c(=O)[nH]c(=O)c2c1nc(CN1C(=O)c3ccccc3S1(=O)=O)n2CCC	CRE Fsk mod 10µM
COc1ccc2c(c1)CCc1c(C(=O)Nc3c(C)nn(Cc4ccc(C)cc4)c3C)noc1-2	none (no result: GFP derepression, CRE Fsk mod, HBB splicing)
COc1ccc(C(=O)N2CCN(C(=O)c3cc(OC)c(OC)c(OC)c3)CC2)cc1	none
Cc1nc2cnc(N(C)C)nc2n(-c2ccccc2)c1=O	CRE Fsk mod 10µM
Cc1ccc2nc3c(cc(C#N)c(=O)n3CCN3CCOCC3)c(=O)n2c1	CRE Fsk mod inconclusive
COc1cc(C)c(C(C)C)cc1S(=O)(=O)N1CCN(C)CC1	none
CCCc1nc2oc3c(NCCN4CCOCC4)ncnc3c2c2c1CCCC2	CRE Fsk mod 0.79µM
COc1cccc(-c2nn(C)c3sc(C(=O)NCc4ccc(C)o4)cc23)c1	IkB signaling inconclusive, CRE Fsk mod 6.3µM
Cc1cc(C)n2nc(SCN3C(=O)c4ccccc4C3=O)nc2n1	CRE Fsk mod inconclusive
COc1ccc(-n2c(=O)cnc3cnc(N(C)C)nc32)cc1	Peg3 imprint inconclusive, CRE Fsk mod 10µM
O=C(CCCn1c(=O)[nH]c2ccsc2c1=O)N1CCN(c2cccc(C(F)(F)F)c2)CC1	IkB signaling inconclusive (no result: GFP derepression, CRE Fsk mod, HBB splicing)
CC#C[C@@]1(O)CC[C@@H]2[C@@H]3CCC4=CC(=O)CCC4=C3[C@@H](c3ccc(N(C)C)cc3)C[C@]21C	IkB signaling inconclusive (no result: Peg3 imprint)
N#Cc1cc2c(=O)n3ccccc3nc2n(CCCN2CCOCC2)c1=O	CRE Fsk mod 10µM
COc1cc(-c2nnc(-c3cccnc3)o2)cc(OC)c1OC	CRE Fsk mod inconclusive (no result: HBB splicing)
